# Screening results from PubChem.
# A selection: hits, their analogues and other compounds. The true share with any hit is near 8.2%.
# ELG1 repair inh: qHTS screen for small molecules that inhibit ELG1-dependent DNA repair in human embryonic kidney (HEK293T) cells expressing luciferase-tagged ELG1. HEK293T ELG1-luciferase reporter, luminescence, 16 h; DNA damage induced by 5-fluorouridine. Potency, µM (top dose mostly 46.1 µM), for the others: at the top dose activity change, negative = inhibition, hits mostly inhibitors. 2.3% of 330,000 active; further: on the % scale 0 is the no-effect control and ±100 the full control effect; nearly all actives have a fitted effect of over 55% in size
#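 In this reporter screen, reduction of luminescence relative to DMSO vehicle indicated activity. Compounds and 5-fluorouridine were added together to 2,000 cells per well, incubated for 16 hr at 37 °C, then developed with ONE-Glo.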
# KB-3-1 cytotox: qHTS assay for MDR1-selective chemotherapeutics: Primary screen using the parental adenocarcinoma cell KB-3-1; KB-3-1 viability, CellTiter-Glo ATP luminescence, 72 h; Potency, µM (titrated, usually from 46.1 µM), actives largely listed as cytotoxic; 1.4% of 400,000 active; AID 1347075, 2019; further: on the % scale 0 is the no-effect control and ±100 the full control effect; nearly all actives have a fitted effect of over 60% in size
#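 Cytotoxicity in the drug-sensitive parental line KB-3-1 was scored as loss of CellTiter-Glo luminescence following 72 h incubation with compound. Values come from curve fitting of normalized concentration-response data.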
# MCF10A rerep: A quantitative high throughput screen for small molecules that induce DNA re-replication in MCF 10a normal breast cells. MCF 10A DNA re-replication, Hoechst nuclear intensity, 48 h. Potency, µM (doses to about 46.1 µM), inactives show top-dose activity, positive = re-replication, actives largely listed as activators. 2.9% of 350,000 active; further: % of control where 0% means no effect; nearly all actives have a fitted effect of over 50% in size
# KB-V1 cytotox: qHTS assay for MDR1-selective chemotherapeutics: Primary screen using the drug-selected MDR subline cells KB-V1; KB-V1 MDR cells viability, CellTiter-Glo, 72 h; Potency, µM (highest dose often 46.1 µM), most hits filed as cytotoxic; 3.4% of 400,000 active; further: on the % scale 0 is the no-effect control and ±100 the full control effect; nearly all actives have a fitted effect of over 60% in size
#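 Luminescent ATP read-out (CellTiter-Glo, 10 min) measures survival of drug-selected KB-V1 MDR cells after 72 h, 37 degrees C compound exposure. Medium: phenol-red-free DMEM, 10% FBS. Values from fitted concentration-response curves.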
# SW480 rerep: A quantitative high throughput screen for small molecules that induce DNA re-replication in SW480 colon adenocarcinoma cells. SW480 DNA re-replication, Hoechst DNA content imaging, 48 h. Potency, µM (titrated, usually from 46.1 µM), for inactives: at the top dose re-replication activation, most hits filed as activators. 1.8% of 340,000 active. AID 624297, 2012; further: % of control where 0% means no effect; nearly all actives have a fitted effect of over 55% in size
#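 Treated cells incubate 48 hr (37 C, 5% CO2), are stained 40 min with Hoechst, and nuclear fluorescence is enumerated; a rise in nuclei with high DNA signal marks re-replication.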
# Numbers without * were called inactive; i = inactive; ? = inconclusive; . = no result given; ! = a repeat was not active; [ ] = dose if it differs, or a comment. The call rests on the fitted dose curve; in most records, active means well fitted curve in the direction sought with a large enough effect; inconclusive means small, poorly fitted or top-dose-only effect, or another doubt; inactive means no such curve, though single readings can be large; an effect the other way counts as inactive or inconclusive. Potency means the concentration at half of the fitted maximal effect.
SMILES,ELG1 repair inh,KB-3-1 cytotox,MCF10A rerep,KB-V1 cytotox,SW480 rerep
COc1ccc(CN(C)CC(=O)Nc2ccccc2C(=O)NC2CC2)cc1F,7%,i,-3%,i,-9%
C=C(C)c1cccc(C(C)(C)NC(=O)Nc2cc(C)ccc2OC)c1,1%,i,12%,8.2µM*,6%
CCOc1ccccc1/C=C/c1onc(C)c1S(=O)(=O)N1CCC(C(=O)N(CC)CC)CC1,5.8µM*,i,?,i,-9%
COc1ccccc1Cc1c(-c2ccc(C)cc2)nc2ccc(Br)cn12,.,i,.,i,.
O=C(C[C@@H]1C=C[C@@H](NC(=O)c2cccnc2)[C@@H](CO)O1)NCc1ccncn1,.,i,.,i,.
CN(C)CC(CCCCC(CN(C)C)C(=O)c1ccccc1)C(=O)c1ccccc1 (centres undefined),?,?,?,i,10µM*
CCCCCCCCCC[n+]1ccc(/C=C/c2c[nH]c3ccccc23)c2ccccc21,.,8.2µM*,.,?,.
CC(C)(C)c1ccc(C(=O)C[n+]2ccccc2Cl)cc1,.,i,.,i,.
CCOC(=O)c1sc(NC(=O)c2ccccc2)cc1C,?,i,13%,i,11%
COc1ccc(OC)c(C(O)c2ncc(-c3ccc(C(F)(F)F)cc3)[nH]2)c1 (centres undefined),.,i,.,i,.
CCOc1cc(CNCCO)cc(Br)c1OCc1ccccc1Cl,6%,?,?,23µM*,-6%[9.22 µM]
COc1ccc2[nH]c3c(N4CC(C)OC(C)C4)ncnc3c2c1 (centres undefined),?,i,-1%,i,-13%
Cc1nn(C)cc1C(=O)Nc1cc(Oc2ccc(Cl)cc2)cc([N+](=O)[O-])c1,-3%,21µM*,97%,?,22%
CN(C)c1cc2c(cc1NC(=O)c1ccccc1Cl)n(C)c(=O)n2C,?,i,3%,i,-9%
COc1ccc(C(C)NC(=O)c2ccc(Br)cc2)cc1OC (centres undefined),17%,i,10%,16µM*,-36%
CC(CC(=O)Nc1ccc2c(c1)c(=O)n(C)n2Cc1ccc(F)cc1)C(F)(F)F (centres undefined),.,i,.,i,.
O=C(COC(=O)c1cc(S(=O)(=O)N2CCCCC2)ccc1N1CCOCC1)c1ccc(F)cc1,10µM*,i,1%,i,-93%
O=C(C[C@H]1C[C@H](C(=O)N2CCCCC2)[C@@]2(CCc3ccccc3)c3[nH]c4cc(-c5ccco5)ccc4c3CCN2C1=O)NCCN1CCOCC1,-17%,18µM*,23µM*,?,?
Clc1ccc2nc[nH]c2c1,.,i,.,i,.
CCc1c(C(=O)NCc2ccccc2Cl)[nH]c(C)c1C(C)=O,?,i,?,7.3µM*,-1%
CCC(=O)O[C@@H]1[C@H](C)O[C@H](O[C@H]2[C@@H](N(C)C)[C@H](O)[C@@H](O[C@@H]3[C@@H](CC=O)C[C@@H](C)[C@@H](O)/C=C\C=C/C[C@@H](C)OC(=O)C[C@@H](OC(=O)CC)[C@H]3OC)O[C@H]2C)C[C@]1(C)O,.,.,-2%[20.6 µM],.,-1%[20.6 µM]
CCc1nnc(NC(=O)c2nc(SCc3ccc(F)cc3)ncc2Cl)s1,.,i,.,i,.
C[S+](C)CC(=O)c1ccc2ccccc2c1,.,i,.,?,.
Cc1cnc(C(=O)Nc2cccc(-c3nnc4n3CCCCC4)c2)cn1,-3%,i,-1%,i,-7%
CC(C)NC(=O)C1(C)CSCC(=O)N1CCCn1ccnc1 (centres undefined),.,i,.,i,.
SMILES,ELG1 repair inh,KB-3-1 cytotox,MCF10A rerep,KB-V1 cytotox,SW480 rerep
CC(C)(C)NCC(O)CON=C1c2ccccc2-c2ccccc21 (centres undefined),-13%,?,?,?,?
CN(C)S(=O)(=O)c1cccc(NC(=O)CCSc2ccc(Cl)cc2)c1,?,?,6%,12µM*,-7%
CC(Sc1c[nH]c2ccccc12)C(=O)O (centres undefined),12%,i,8.2µM*,i,?
O=C(CCn1c(=O)c2ccccc2n(Cc2cccc(Cl)c2)c1=O)NCCc1ccccc1,.,i,.,i,.
Cc1ccc2nc(N3C(=O)C(O)=C(C(=O)c4ccco4)C3c3cccs3)sc2c1 (centres undefined),?,i,21µM*,13µM*,?
O=c1[nH]c(C2CCN(S(=O)(=O)Cc3ccccc3)CC2)nc2c1nnn2Cc1cccc(Cl)c1,-8%,i,?,i,?
CCN(CC)S(=O)(=O)c1ccc(O)c(C(=O)OCC(=O)N2CCCc3ccccc32)c1,.,i,.,i,.
CCC(C)C(=O)Nc1nc(C)c(-c2csc(Nc3ccc(Cl)cc3)n2)s1 (centres undefined),8.2µM*,6.5µM*,?,i,9%
CCSc1nc2c([nH]c3ccccc32)c(=O)n1-c1ccc(OC)cc1,.,i,.,i,.
O=C(CSc1nc2c(sc3ccccc32)c(=O)n1CCc1ccccc1)NCc1ccco1,2%,i,-2%,2.1µM*,-4%
CCN(CC)c1nc(Nc2ccccc2)nc(Oc2ccc(C(=O)OC)cc2)n1,?,?,?,?,21µM*
Cc1ccc(NS(=O)(=O)c2ccc(-c3cnc(C4CC4)o3)cc2)c(C)c1,4%,2.1µM*,0.73µM*,2.6µM*,9.2µM*
c1ccc(-c2nc(NCCCN3CCOCC3)c3ccccc3n2)cc1,?,i,?,6.5µM*,7%
COc1ccccc1CNC(=O)COC(=O)CCN=C1NS(=O)(=O)c2ccccc21,1%,i,10%,i,-4%
CC[C@@H]1C(c2cccc(C)c2)=NN(c2ccccc2)[C@H]1C(=O)N1CCOC1=O,?,i,?,i,-6%[9.22 µM]
CCCOc1ccc(-c2nonc2NC(=O)c2cc(OC)c(OC)c(OC)c2)cc1OCCC,.,i,.,i,.
C=C(C)CNC(=S)NNC(=O)CCn1c2ccccc2c2ccccc21,0%,?,?,18µM*,?
CCc1ccccc1NC(=O)CN1CCN(C(=O)c2ccc(OCc3cn4ccccc4n3)cc2)CC1,6.5µM*,i,8%,i,-1%
CC(C)CN(CC(C)C)c1nn[nH]n1,.,i,-48%,i,-3%
COc1ccc(-n2nc(C#N)c(Cl)cc2=O)cc1,?,?,0.73µM*,i,?
COc1cccc(C#Cc2c(C=O)n(C)c3ccccc23)c1,-20%,i,?,?,2.3µM*
CN1CCN(C(=S)SCc2nc(N)nc(Nc3ccc(F)cc3)n2)CC1,-18%,i,-1%,i,-6%
COc1ccc(OC)c(NC(=O)C2C3C=CC(C3)C2C(=O)NCc2cccnc2)c1 (centres undefined),-8%,i,10%,?,-6%
